The panel holds about 83,000 compounds, 20% with a hit somewhere; the sample as a whole holds those more often.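 Assay: single dose, 48 h. Readout: percent growth (0 = no net growth; negative = cell death). Active: <10.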 Unmarked numbers belong to inactive results. Active and inactive are the calls of the source.

The test system of this test is HL-60(TB) leukemia. Kind of test: NCI-60 one-dose screen, 48 h (100 = growth as untreated, 0 = no growth, -100 = all killed). Particulars: 10 µM unless noted.
Regarding `COc1ccc(C(=O)/C=C/c2ccc(C)cc2)cc1S(N)(=O)=O`, the growth is 56.2%.

Regarding `N[C@@H](CO)C(=O)O`, the growth was 106%.

With `CSc1[nH]c2ncnc(N)c2c1C#N`, the growth was 112%.

Consider `CCCC1Cc2cc(-n3nc(C)c4c3CC(C)(C)CC4=O)cc(NC3CCC(O)CC3)c2C(=O)N1` (stereo not given), for which the growth is -8.17% (active).

As for `COc1cc(/C=C/C(=O)c2cc(-c3ccccc3)ccc2O)cc(OC)c1OC`, the growth was 42.6%.

In the case of `Clc1ccc(N2N=C(c3cccc(Nc4ccncc4)c3)CC2c2ccccc2)cc1` (stereo not given), the growth is 85.4%.

For `CCN(CC)Cc1cc(Nc2ccnc3cc(Cl)ccc23)ccc1O`, the growth is 94.5%.

With `CCN(Cc1ccc(Cl)c(Cl)c1)c1ccc2nc(N)nc(N)c2c1C`, the growth is -79.5% (active).

As for `CC1(C)CC(C(=O)OCCCCCCCCCCC[P+](c2ccccc2)(c2ccccc2)c2ccccc2)C(C)(C)N1O` (stereo not given), the growth is -70.8% (active).

Consider `COc1cc(C2CC(c3c(C)[n+]([O-])c4ccccc4[n+]3[O-])=NN2)cc(OC)c1OC` (stereo not given), for which the growth is 97.8%.

`C=CCN(CC#N)CC=C`: the growth is 106%.

Turning to `Cc1ccc2cc3c(NC(=O)c4cccnc4)nn(C)c3nc2c1`, the growth was 87.8%.

For the compound `COC(=O)c1cc2c(/C=C3/NC(=S)NC3=O)coc2n1C`, the growth was 100%.

On to `O=C(CN1CCNCC1)N1CCOCC1`, for which the growth is 68.5%.

Turning to `O=c1[nH]nc(-c2ccc(Br)cc2)c2sc(NC(=S)Nc3ccc(Cl)cc3)nc12`, the growth is 94.2%.

Regarding `O=c1ccc(N=Nc2ccc([N+](=O)[O-])cc2)ccc1O`, the growth is 10%.

Take `COc1cc2ncnc(Nc3ccc(S(=O)(=O)Nc4cc(C)on4)cc3)c2cc1OCCCN1CCOCC1`: the growth is 101%.

As to `CC1=C(CCCOC(=O)NCCCl)C2=C(C)C3(CC3)[C@@](C)(O)C(=O)C2=C1`, the growth is 44.7%.

Regarding `CN1CCN(Cc2ccc(NC(=O)c3ccc(C(C)(C)C)c(C#Cc4cnc5cccnn45)c3)cc2C(F)(F)F)CC1`, the growth was -17.4% (active).

In the case of `CCCNc1nc(N(C)O)nc(N(C)O)n1`, the growth is 3.47% (active).

For `Nc1ncn([C@@H]2O[C@H](CO)[C@@H](O)[C@H]2O)c(=O)n1`, the growth was -2.84% (active).

Consider `CC(C)C(=O)Nc1ccc(-c2nc(-c3cccc(OCCN4CCOCC4)c3)c(-c3ccnc(Br)c3)[nH]2)cc1`, for which the growth is -28.5% (active).

Turning to `Cc1ccc(C(=O)CC(=O)C(F)(F)C(F)(F)C(F)(F)F)s1`, the growth is 101%.

With `COc1cc(C(=O)c2cc(C)c3[nH]c4ccc(Cl)cc4c3c2C)cc(OC)c1OC`, the growth was 0.383% (active).

As for `Cn1cc(-c2noc(-c3cn(C)c4ncc(F)cc34)n2)c2cc(Cl)ccc21`, the growth is 82.6%.

On to `COc1ccc(C(=O)/C=C/c2ccc(Cl)cc2)cc1S(=O)(=O)Nc1c(N)nc(SC)[nH]c1=O`, for which the growth is 36.8%.

`Cc1cc(Cl)ccc1Nc1nc(C(F)(F)F)ccc1C(=O)N/N=C/c1ccc(N(C)C)cc1`: the growth is 12.4%.

Take `O=C(/C=C\c1ccc2ccccc2n1)c1cc(Cl)ccc1O`: the growth is 89.8%.

With `CN1CCN(Cc2ccc(NC(=O)c3cncc(C#Cc4cnc5cccnn45)c3)cc2C(F)(F)F)CC1`, the growth is -37.9% (active).

Take `O=CNCCc1ccccc1`: the growth was 87.6%.

As for `Cc1nn(-c2ccc([N+](=O)[O-])cc2)c2ncnc(N/N=C/c3ccccc3O)c12`, the growth was -0.479% (active).

For the compound `Cc1nn(CC(=O)O)c2c1C(=O)CC(C)(C)C2`, the growth is 100%.

With `Cc1ccc(N=CNN=C(N)N)cc1`, the growth was 87.9%.

Turning to `COc1ccc(S(=O)(=O)NCCCNc2nccc(-c3c(-c4ccc(F)cc4)nc4sccn34)n2)cc1`, the growth was 70.4%.

Take `COc1ccc(-c2csc(C3=C(O)CN(CCCN4CCCC4=O)C3=N)n2)cc1OC`: the growth is 114%.

In the case of `Cc1cc(C(O)(c2ccc(Nc3ccccc3)cc2)c2ccc(Nc3ccc(S(=O)(=O)O)cc3)cc2)ccc1N` (stereo not given), the growth was -7.9% (active).

With `Cc1ccc(CNc2ccc3nc(CCC4CCCCC4)[nH]c3c2)cc1`, the growth is 14.8%.

In the case of `COc1cc(-c2c3sc(=O)[nH]c3nc3c2c(=O)[nH]n3C(C)C)cc2c1OCO2`, the growth is 116%.

For `CC1Cc2ccc(OCCN(C)C)cc2C1=O` (stereo not given), the growth was 111%.

Regarding `COc1ccc(C(=O)COc2ccc(/C=C3\Oc4ccc(Cl)cc4C3=O)cc2)cc1`, the growth was 16.5%.

Source of the values: PubChem BioAssay (NCI).
